Experimental data published in PubChem BioAssay (Tox21).
Results filed as inconclusive are left out. A call without a number means that no potency is given here. The source made the active and inactive calls. Calls follow the shape of the dose curve; as a rule, active = well fitted curve in the direction sought with a large enough effect in the repeat runs; inconclusive = weak or mixed curves; inactive = no such curve, though single readings can be large; an effect the other way counts as inactive or inconclusive. Positions of bridges follow the written chain, without caps; N, C: chain ends. Non-standard residues stand in square brackets, D forms with d. Residues, ends and D or L forms follow the SMILES beside them. hArg = N=C(N)NCCCC[C@H](N)C(=O)O; Mpa = O=C(O)CCS

Assays:
[1] = qHTS RealTime-Glo MT Cell Viability Assay in HEK293 cells - 32 hour (AID 1224868); also: top concentration of the series differs between compounds; nearly all actives have a fitted effect of over 50% in size
In short: (§1)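 Nonlytic real-time viability readout: viable cells convert prosubstrate to NanoLuc substrate, giving luminescence proportional to live cell number. HEK293, 600 cells/well, compound added after 5 h, continuous culture at 37 C.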

[2] = A CellTox Green Cytotoxicity Assay to monitor cytotoxicity in HEK293 cells - 0 hour (AID 1224869); also: nearly all actives have a fitted effect of over 50% in size
In short: (§2)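 Fluorescence intensity, read at 0, 8, 16, 24, 32 and 40 h of compound treatment, reflected dye binding to DNA of dead HEK293 cells; compounds (23 nL, DMSO) were added 5 h after plating cells with reagent.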

[3] = qHTS RealTime-Glo MT Cell Viability Assay in HepG2 cells - 40 hour (AID 1224870); also: nearly all actives have a fitted effect of over 50% in size
In short: (§3)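 HepG2 cells mixed with RealTime-Glo MT reagents (NanoLuc plus cell-permeant prosubstrate) were seeded at 600 cells/well, incubated 5 h at 37 C/5% CO2, then pinned with compounds in DMSO; nonlytic luminescence tracked viability during 40 h treatment.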

[4] = A CellTox Green Cytotoxicity Assay to monitor cytotoxicity in HEK293 cells - 40 hour (AID 1224871); also: nearly all actives have a fitted effect of over 45% in size; also: potency is read from the fitted curve at half-maximal effect
In short: as §2

[5] = qHTS RealTime-Glo MT Cell Viability Assay in HEK293 cells - 16 hour (AID 1224872); also: top concentration of the series differs between compounds; nearly all actives have a fitted effect of over 50% in size
In short: as §1

[6] = qHTS RealTime-Glo MT Cell Viability Assay in HepG2 cells - 8 hour (AID 1224873); also: nearly all actives have a fitted effect of over 55% in size
In short: as §3

[7] = qHTS RealTime-Glo MT Cell Viability Assay in HEK293 cells - 40 hour (AID 1224874); conditions: RealTime-Glo luminescence; max response: active compounds read low; also: nearly all actives have a fitted effect of over 50% in size
In short: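 Viable HEK293 cells reduce a cell-permeant prosubstrate; the product diffuses out and is consumed by NanoLuc in the medium to give light. Compounds went in after a 5 h incubation and plates were read over the treatment course.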

[8] = A CellTox Green Cytotoxicity Assay to monitor cytotoxicity in HEK293 cells - 24 hour (AID 1224875); also: series mostly up to about 77 µM; nearly all actives have a fitted effect of over 45% in size
In short: as §2

[9] = A CellTox Green Cytotoxicity Assay to monitor cytotoxicity in HepG2 cells - 16 hour (AID 1224876); also: nearly all actives have a fitted effect of over 45% in size
In short: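 Using 1536-well format, dye-containing HepG2 suspension was seeded, allowed 5 h at 37 C/5% CO2, dosed by pintool with compounds, positive and negative controls, and imaged for fluorescence across 40 h.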

[10] = qHTS RealTime-Glo MT Cell Viability Assay in HepG2 cells - 32 hour (AID 1224877); also: nearly all actives have a fitted effect of over 55% in size
In short: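 Luminescence read-out: viable HepG2 cells reduce a prosubstrate to a NanoLuc substrate, giving a signal proportional to live cell number. Reads taken at 0, 8, 16, 24, 32 and 40 h of compound exposure at 37 C.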

Structure (SMILES) | Potency [1] | Potency [2] | outcome [3] | Potency [4] | Potency [5] | outcome [6] | max response [7] | Potency [8] | Potency [9] | outcome [10]
CCOc1cccc(N)c1 | inactive | inactive | inactive | inactive | inactive | inactive | 2.76% (inactive) | inactive | inactive | inactive
CCO[Si](CC)(OCC)OCC | inactive | inactive | inactive | inactive | inactive | inactive | -9.96% (inactive) | inactive | inactive | inactive
O=C(CCCCC(=O)Nc1c(I)cc(I)c(C(=O)O)c1I)Nc1c(I)cc(I)c(C(=O)O)c1I | inactive | inactive | inactive | inactive | inactive | inactive | -12.6% (inactive) | inactive | inactive | inactive
CC(=O)CCc1ccc(OC(C)=O)cc1 | inactive | inactive | inactive | inactive | inactive | inactive | 2.75% (inactive) | inactive | inactive | inactive
NCc1ccc(S(N)(=O)=O)cc1 | inactive | inactive | inactive | inactive | inactive | inactive | 4.4% (inactive) | inactive | inactive | inactive
CCCCCCCCCCCCCCC(=O)NC(CO)CCCCCCCCCCCCCC (stereo not given) | inactive | inactive | inactive | inactive | inactive | inactive | 5.76% (inactive) | inactive | inactive | inactive
CN1CCOC(c2ccccc2)c2ccccc2C1 (stereo not given) | inactive | inactive | inactive | inactive | inactive | inactive | 0.485% (inactive) | inactive | inactive | inactive
OCC(O)CN1CCN(c2ccccc2)CC1 (stereo not given) | inactive | inactive | inactive | inactive | inactive | inactive | 1.76% (inactive) | inactive | inactive | inactive
CC(C)COC(=O)c1ccccc1 | inactive | inactive | inactive | inactive | inactive | inactive | 2.33% (inactive) | inactive | inactive | inactive
O=C(O)[C@H](O)c1ccccc1 | inactive | inactive | inactive | inactive | inactive | inactive | 0.819% (inactive) | inactive | inactive | inactive
CCNC(=O)NCc1cccc(Cl)c1 | inactive | inactive | inactive | inactive | inactive | inactive | 0.19% (inactive) | inactive | inactive | inactive
CC(=O)c1cc(C)oc1C | inactive | inactive | inactive | inactive | inactive | inactive | -0.494% (inactive) | inactive | inactive | inactive
Cc1ccccc1C(N)=O | inactive | inactive | inactive | inactive | inactive | inactive | 3% (inactive) | inactive | inactive | inactive
C=CCCCC | inactive | inactive | inactive | inactive | inactive | inactive | 10.8% (inactive) | inactive | inactive | inactive
CCC/C=C(\C=O)CC | inactive | inactive | inactive | inactive | inactive | inactive | -24.3% (inactive) | inactive | inactive | inactive
CCCCOC(=O)C(C)O (stereo not given) | inactive | inactive | inactive | inactive | inactive | inactive | 11.1% (inactive) | inactive | inactive | inactive
Cc1cccc(Cl)c1 | inactive | inactive | inactive | inactive | inactive | inactive | 0.996% (inactive) | inactive | inactive | inactive
OC[C@@H](O)C(O)[C@@H](O)CO (stereo not given in full) | inactive | inactive | inactive | inactive | inactive | inactive | -0.153% (inactive) | inactive | inactive | inactive
Cc1ccc(C(=O)O)cc1[N+](=O)[O-] | inactive | inactive | inactive | inactive | inactive | inactive | 6.44% (inactive) | inactive | inactive | inactive
NCCOCCN | inactive | inactive | inactive | inactive | inactive | inactive | 1.68% (inactive) | inactive | inactive | inactive
CC(C)(CO)C(O)C(=O)NCCCO (stereo not given) | inactive | inactive | inactive | inactive | inactive | inactive | 2.36% (inactive) | inactive | inactive | inactive
CN(C)CCCCl | inactive | inactive | inactive | inactive | inactive | inactive | 0.853% (inactive) | inactive | inactive | inactive
C=C(C)[C@@H]1CC=C(C)CC1 | inactive | inactive | inactive | inactive | inactive | inactive | 1.3% (inactive) | inactive | inactive | inactive

Structure (SMILES) | Potency [1] | Potency [2] | outcome [3] | Potency [4] | Potency [5] | outcome [6] | max response [7] | Potency [8] | Potency [9] | outcome [10]
COC(=O)/C=C\C(=O)O | inactive | inactive | inactive | inactive | inactive | inactive | 0.0191% (inactive) | inactive | inactive | inactive
COP(=O)(O)OP(=O)(O)OC | inactive | inactive | inactive | inactive | inactive | inactive | 5.3% (inactive) | inactive | inactive | inactive
COc1ccc(CCO)cc1 | inactive | inactive | inactive | inactive | inactive | inactive | 21.3% (inactive) | inactive | inactive | inactive
CCCC(CC)c1ccccc1 (stereo not given) | inactive | inactive | inactive | inactive | inactive | inactive | 11.4% (inactive) | inactive | inactive | inactive
O=C(CCCl)NCCc1ccccc1 | inactive | inactive | inactive | inactive | inactive | inactive | 5.46% (inactive) | inactive | inactive | inactive
CC(C)Nc1ccccc1 | inactive | inactive | inactive | inactive | inactive | inactive | 3.46% (inactive) | inactive | inactive | inactive
NC(=O)[C@@H]1CSSCCC(=O)N[C@@H](CCCCN=C(N)N)C(=O)NCC(=O)N[C@@H](CC(=O)O)C(=O)N[C@@H](Cc2c[nH]c3ccccc23)C(=O)N2CCC[C@H]2C(=O)N1 ([Mpa][hArg]GDWPC-NH2; disulfide 1-7) | inactive | inactive | inactive | inactive | inactive | inactive | 0% (inactive) | inactive | inactive | inactive
O=C(Cn1ccnc1[N+](=O)[O-])NCc1ccccc1 | inactive | inactive | inactive | inactive | inactive | inactive | -1.45% (inactive) | inactive | inactive | inactive
COC(=O)CCCCC(=O)O | inactive | inactive | inactive | inactive | inactive | inactive | 8.26% (inactive) | inactive | inactive | inactive
N#Cc1ccccc1O | inactive | inactive | inactive | inactive | inactive | inactive | 15.1% (inactive) | inactive | inactive | inactive
Cn1c(=O)c2[nH]c(Br)nc2n(C)c1=O | inactive | inactive | inactive | inactive | inactive | inactive | 4.15% (inactive) | inactive | inactive | inactive
CC(=O)CC(=O)Nc1ccc(C)cc1C | inactive | inactive | inactive | inactive | inactive | inactive | -1.23% (inactive) | inactive | inactive | inactive
Cc1ccc(N)cc1S(=O)(=O)O | inactive | inactive | inactive | inactive | inactive | inactive | 7.16% (inactive) | inactive | inactive | inactive
CC(C)OC(=O)CCC(=O)OC(C)C | inactive | inactive | inactive | inactive | inactive | inactive | 8.19% (inactive) | inactive | inactive | inactive
CCC(=O)CC | inactive | inactive | inactive | inactive | inactive | inactive | 4.81% (inactive) | inactive | inactive | inactive
Fc1ccccc1 | inactive | inactive | inactive | inactive | inactive | inactive | 13.3% (inactive) | inactive | inactive | inactive
CC1=C(C(=O)O)N2C(=O)[C@@H](NC(=O)[C@H](N)C3=CCC=CC3)[C@H]2SC1 | inactive | inactive | inactive | inactive | inactive | inactive | 0.914% (inactive) | inactive | inactive | inactive
C=CCCCCCCCC | inactive | inactive | inactive | inactive | inactive | inactive | 1.11% (inactive) | inactive | inactive | inactive
O=C1OCCO1 | inactive | inactive | inactive | 291 nM (active) | inactive | inactive | 1.36% (inactive) | inactive | inactive | inactive
CC(=O)OC1CCCCC1C(C)(C)C (stereo not given) | inactive | inactive | inactive | inactive | inactive | inactive | 3.56% (inactive) | inactive | inactive | inactive
CC(C)=CCC[C@@](C)(O)[C@H]1CC=C(C)CC1 | inactive | inactive | inactive | inactive | inactive | inactive | -0.631% (inactive) | inactive | inactive | inactive
C[Si]1(C)O[Si](C)(C)O[Si](C)(C)O[Si](C)(C)O[Si](C)(C)O1 | inactive | inactive | inactive | inactive | inactive | inactive | 5.69% (inactive) | inactive | inactive | inactive
